Screening data from PubChem.
PrPC TRFRET: inhibitors of human cell surface prion protein PrPC; AID 720596; inhibition, % at 13.8 µM; TR-FRET read-out; 370,000 compounds, 0.43% hits; in the data active = inhibition above about 24%
GDH-TPI counter-1: GDH-TPI coupled enzyme inhibition counter-screen | GDH-TPI coupled enzyme counterscreen, NADH absorbance | inhibition, % at 4.8 µM | 360,000 compounds, 1.2% hits; in the data active = inhibition above about 30%
BJeLR lethal: kills HRASV12-expressing BJeLR cells | BJeLR (HRASV12) viability, CellTiter-Glo ATP luminescence, 48 h | 300,000 compounds, 0.17% hits | AID 1554 | inhibition, % (concentration not given with the values); in the data active = inhibition above about 50%
RecA splice inh: blocks M. tuberculosis RecA intein splicing; cell-free RecA intein splicing, fluorescence; inhibition, % (concentration not given with the values); 290,000 compounds, 0.75% hits; AID 2221; P9WHJ3; in the data active = inhibition above about 30%
Target sequence (P9WHJ3 whole entry, looked up, canonical isoform): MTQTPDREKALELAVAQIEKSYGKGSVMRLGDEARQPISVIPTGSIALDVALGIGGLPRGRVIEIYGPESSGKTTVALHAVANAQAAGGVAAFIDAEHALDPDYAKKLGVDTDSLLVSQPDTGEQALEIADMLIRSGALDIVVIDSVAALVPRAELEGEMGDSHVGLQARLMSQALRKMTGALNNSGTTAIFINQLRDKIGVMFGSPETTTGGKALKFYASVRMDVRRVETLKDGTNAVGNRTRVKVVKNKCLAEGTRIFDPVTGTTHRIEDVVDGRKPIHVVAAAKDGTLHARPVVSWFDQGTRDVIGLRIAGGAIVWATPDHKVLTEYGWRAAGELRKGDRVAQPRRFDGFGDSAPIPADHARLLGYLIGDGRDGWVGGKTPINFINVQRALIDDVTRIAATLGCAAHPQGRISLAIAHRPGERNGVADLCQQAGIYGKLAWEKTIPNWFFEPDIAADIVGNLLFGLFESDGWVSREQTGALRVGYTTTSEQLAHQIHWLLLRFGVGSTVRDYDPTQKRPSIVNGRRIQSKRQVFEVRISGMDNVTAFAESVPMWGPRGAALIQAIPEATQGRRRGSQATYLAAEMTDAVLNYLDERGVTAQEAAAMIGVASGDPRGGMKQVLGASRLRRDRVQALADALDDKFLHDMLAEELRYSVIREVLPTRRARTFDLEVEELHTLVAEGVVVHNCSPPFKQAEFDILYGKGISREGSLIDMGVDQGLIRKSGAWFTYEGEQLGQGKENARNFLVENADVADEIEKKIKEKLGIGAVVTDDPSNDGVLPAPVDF
FBA Mtb inh: inhibits M. tuberculosis FBA enzyme | purified M. tuberculosis FBA, fluorescence read-out | inhibition, % at 1 µM | 360,000 compounds, 2.3% hits
Mtb FBA inh conf: Mtb FBA inhibition, confirmed; shares compounds with FBA Mtb inh; 5,600 compounds, 78% hits; inhibition, % at 1 µM; purified M. tuberculosis FBA, fluorescence read-out
GDH-TPI counter-2: GDH-TPI inhibition counter-screen for FBA inhibitors | GDH-TPI coupled enzyme counterscreen, fluorescence | inhibition, % at 1 µM | shares compounds with FBA Mtb inh | 5,600 compounds, 81% hits; in the data active = inhibition above about 10%
Each line names hits and unclear results; the compound was inactive in the other large screens (follow-up assays come after a bar, where shown). Only some compounds are listed: those with a hit (about 4.2% of all), similar ones and a draw of the others. Cut-off read from the data, not from the text of the source, unless noted: active = inhibition above about 27%; inactive = the rest.

CCC(c1ccc(O)cc1)C(CC)c1ccc(O)cc1 (stereo unspecified)	none (no result: BJeLR lethal, RecA splice inh)
O=C(NCc1cccnc1)c1ccc(Cl)c(Cl)c1	none
COc1cc(NC(=O)NC2CCCCN(Cc3ccc(Cl)cc3)C2=O)cc(OC)c1 (stereo unspecified)	none (no result: GDH-TPI counter-1, BJeLR lethal, RecA splice inh, FBA Mtb inh)
Cc1c(C)c2c(OCC(=O)Nc3cccnc3)cc3c(c2oc1=O)CCC(C)(C)O3	none
COC(=O)C1C(O)=C(C=NC2CCCCC2)C(=O)CC1(C)C (stereo unspecified)	FBA Mtb inh 28.4 | Mtb FBA inh conf 146.6 | GDH-TPI counter-2 115.0
Cc1c(Br)c(=O)oc2c(Br)c(O)ccc12	FBA Mtb inh 35.9 | Mtb FBA inh conf 42.7 | GDH-TPI counter-2 28.1
N#Cc1nc(-c2ccc(Cl)cc2)oc1NCc1cccc2c1OCO2	FBA Mtb inh 27 | Mtb FBA inh conf 110 | GDH-TPI counter-2 89
Cn1cc2ccc(N)cc2n1	FBA Mtb inh 29 (no result: BJeLR lethal, RecA splice inh) | Mtb FBA inh conf 68 | GDH-TPI counter-2 56
N#Cc1nc(-c2ccc(Cl)cc2)oc1NCCc1ccccn1	GDH-TPI counter-1 31, FBA Mtb inh 28 | Mtb FBA inh conf 88 | GDH-TPI counter-2 82
CCCCCCCCN1C(=O)[C@@H](CC(=O)NCc2cccs2)C[C@@]2(C(=O)OC)C1=C[C@H](C1CCCC1)O[C@@H]2C	none (no result: GDH-TPI counter-1, BJeLR lethal, RecA splice inh, FBA Mtb inh)
CC(C)(C)c1csc(NC(=O)c2ccccc2O)n1	FBA Mtb inh 37 | Mtb FBA inh conf 43 | GDH-TPI counter-2 36
COC(=O)c1ccc(/C=N/Nc2nc(-c3ccccc3)cs2)cc1	none
O=C(c1ccc2c3c(cccc13)CC2)C1CCCN(CC2CC2)C1 (stereo unspecified)	FBA Mtb inh 33.3 | Mtb FBA inh conf inactive | GDH-TPI counter-2 inactive
Cc1ccccc1CS(=O)(=O)CCC(=O)N1CCN(c2ccc(N3CCOCC3)nn2)CC1	FBA Mtb inh 35 | Mtb FBA inh conf 66 | GDH-TPI counter-2 60
CCCCC1OC23CCCCC2C(C#N)(C(=N)O3)C1(C#N)C#N (stereo unspecified)	FBA Mtb inh 42.3 | Mtb FBA inh conf inactive | GDH-TPI counter-2 inactive
CC(C)c1ccc(C(=O)Nc2cc(Cl)ccc2C(=O)O)cc1	none (no result: GDH-TPI counter-1, BJeLR lethal, RecA splice inh, FBA Mtb inh)
FC(F)(F)c1cccc(-c2ccn3ncnc3n2)c1	FBA Mtb inh 33.4 | Mtb FBA inh conf inactive | GDH-TPI counter-2 inactive
CCCCn1nc2cc(C(=O)N(CC)c3ccc(OC)cc3)ccc2c1OCC	FBA Mtb inh 28 | Mtb FBA inh conf 112 | GDH-TPI counter-2 87
COCCN1Cc2cc(C(=O)OC)c3c(c2C1=O)c1cc(F)ccc1n3S(=O)(=O)c1cccc(C)c1	none (no result: GDH-TPI counter-1, BJeLR lethal, RecA splice inh, FBA Mtb inh)
O=c1c2ccccc2nc2n1CCCN2	FBA Mtb inh 70 | Mtb FBA inh conf active | GDH-TPI counter-2 active
O=C(COc1ccc2ccc(=O)oc2c1)Nc1ccc(N2CCCCC2)cc1	FBA Mtb inh 41 (no result: BJeLR lethal, RecA splice inh) | Mtb FBA inh conf active | GDH-TPI counter-2 152
Nc1c(C(=O)NCCc2ccccc2)c2nc3ccccc3nc2n1CCN1CCOCC1	FBA Mtb inh 27.5 | Mtb FBA inh conf 72.9 | GDH-TPI counter-2 53.3
O=c1[nH]c(N/N=C\c2ccc3c(c2)OCO3)nc2ccccc12	none
COc1ccc(CSc2ccc(-c3nc4ccccn4c3NCc3ccccc3)cc2OC)cc1	FBA Mtb inh 34 | Mtb FBA inh conf 31 | GDH-TPI counter-2 28
COc1cccc(OC)c1C(=O)NC(=S)NNC(=O)[C@H]1C[C@@H]1c1ccccc1	none
COC(=O)[C@H]1C[C@@]2(N3CCCCC3)c3ccccc3N[C@H]2N1S(=O)(=O)c1ccc([N+](=O)[O-])cc1	none (no result: GDH-TPI counter-1, BJeLR lethal, RecA splice inh, FBA Mtb inh)
c1ccc(CCSc2nnc(-c3cccnc3)n2Cc2ccccc2)cc1	none (no result: GDH-TPI counter-1, BJeLR lethal, RecA splice inh, FBA Mtb inh)
Cc1ccccc1CN1CCCCC(NC(=O)c2cccc(F)c2)C1=O (stereo unspecified)	none (no result: GDH-TPI counter-1, BJeLR lethal, RecA splice inh, FBA Mtb inh)
COc1cc(/C=C/C(=O)Nc2ccc(C)cc2)cc(OC)c1OC	none
COc1ccc(OC)c(CN2C(=O)CN(S(C)(=O)=O)CC2(C)c2nnnn2C2CCCC2)c1 (stereo unspecified)	none (no result: GDH-TPI counter-1, BJeLR lethal, RecA splice inh, FBA Mtb inh)
O=C(CCS(=O)(=O)c1ccc(Br)cc1)N1CCN(c2ccccc2)CC1	FBA Mtb inh 73 (no result: BJeLR lethal, RecA splice inh) | Mtb FBA inh conf 69 | GDH-TPI counter-2 62
Cc1cc(SCC2=NNC(=O)C2)c(Cl)cc1Cl	none (no result: RecA splice inh)
CCN(CC)CCN(Cc1cc2cc3c(cc2[nH]c1=O)OCO3)C(=S)NCCOC	FBA Mtb inh 33.5 | Mtb FBA inh conf 31.6 | GDH-TPI counter-2 31.6
C=CCn1c2ccccc2c(=O)c2cc(C#CC3(O)CCCCC3)ccc21	FBA Mtb inh 64.6 | Mtb FBA inh conf 133.8 | GDH-TPI counter-2 108.3
CCCCC1OC23CCCCC2C(C#N)(C#N)C1(C#N)C(=N)O3 (stereo unspecified)	FBA Mtb inh 45.1 | Mtb FBA inh conf 64.2 | GDH-TPI counter-2 50.8
O=C(N/N=C(\c1ccccc1)c1cccnc1)c1ccc(O)cc1	none
CCCn1c(-c2cccs2)nc2ccccc21	FBA Mtb inh 74 | Mtb FBA inh conf active | GDH-TPI counter-2 174
CCCC1Cc2nc(N3CCCCC3)c(C#N)cc2CO1 (stereo unspecified)	none (no result: PrPC TRFRET)
Cc1csc(NC(=O)c2ccccc2O)n1	FBA Mtb inh 66 | Mtb FBA inh conf 99 | GDH-TPI counter-2 85
C=CCOc1cccc(CNc2cccc(C(=O)O)c2)c1	FBA Mtb inh 28 | Mtb FBA inh conf inactive | GDH-TPI counter-2 inactive
CCCOC(=O)c1ccc(Oc2coc3c(CN(CC)CC)c(O)ccc3c2=O)cc1	FBA Mtb inh 55 | Mtb FBA inh conf inactive | GDH-TPI counter-2 12
CC(=O)NN1C(=O)c2ccccc2NC1c1ccoc1 (stereo unspecified)	FBA Mtb inh 35.0 | Mtb FBA inh conf 38.1 | GDH-TPI counter-2 18.5
C[C@H]1/C=C/CC(=O)N[C@@H](c2ccccc2)[C@@H](C)/C=C/CC(=O)N[C@H]1c1ccccc1	none (no result: GDH-TPI counter-1, BJeLR lethal, RecA splice inh, FBA Mtb inh)
COc1ccc(Br)cc1C(=O)N/N=C/c1ccc([N+](=O)[O-])cc1	none
COc1ccc(-c2nc3cnccn3c2NCc2ccccc2)cc1SC1CCCCC1	none (no result: PrPC TRFRET)
COc1cc(/C=N/NC(=O)c2ccoc2C)cc(OC)c1OC	none
COc1ccc(/C=C/C(=O)Nc2ccccc2C(=O)O)cc1	none
c1coc(-c2ccnc(-n3cccc3)n2)c1	FBA Mtb inh 31 | Mtb FBA inh conf 147 | GDH-TPI counter-2 129
O=C(Cc1cccs1)Nc1nc(-c2ccc(F)c(F)c2)cs1	none
C=CCN1C(=O)[C@@H](CC(=O)NCC23CC4CC(CC(C4)C2)C3)[C@]2(C(=O)OCC)CCCCC/C=C/12	none (no result: GDH-TPI counter-1, BJeLR lethal, RecA splice inh, FBA Mtb inh)
CC(=O)NN1C(=O)c2ccccc2NC1c1ccccc1F (stereo unspecified)	FBA Mtb inh 33.9 | Mtb FBA inh conf 81.4 | GDH-TPI counter-2 50.9
CC(C)n1c(O)c(/C=C2\C=NN=C2c2ccccc2)sc1=S	FBA Mtb inh 56 | Mtb FBA inh conf 199 | GDH-TPI counter-2 135
Cc1ccc(-c2csc3nc4cc(C(N)=O)ccc4c(=O)n23)cc1	FBA Mtb inh 29 | Mtb FBA inh conf inactive | GDH-TPI counter-2 inactive
CCn1nnnc1SCC(=O)N1CCOCC1	FBA Mtb inh 89 | Mtb FBA inh conf active | GDH-TPI counter-2 active
